# Hit rate of the full screen: of about 13,000 compounds, about 3,200 (25%) showed an effect of 50% or more. This is one part of the list.
# Tested on: P. falciparum stage V gametocytes
# Parameters: BacTiter-Glo ATP luminescence viability of purified stage V gametocytes in 384-well plates, per cent inhibition versus DMSO
# Conditions: 48 h, 5 µM; inhibitor
row,Structure (SMILES),% Inhibition
1,O=C(NC1CCN(Cc2ccc3c(c2)OCCO3)CC1)c1ccc(-c2cccc(C(F)(F)F)c2)s1 [TCMDC-134337],32.78%
2,COc1cccc(-c2ccc3c(-c4cccc(NC(C)=O)c4)cnc(N)c3c2)c1 [TCMDC-134562],29.05%
3,FC(F)(F)c1cccc(-c2cc(NCCCn3ccnc3)nc(-c3ccncc3)n2)c1 [TCMDC-125414],56.64%
4,Cc1ccc(NC(=O)Nc2ccc(Cl)cc2)cc1-c1ccc(C(=O)Nc2ccncc2)cc1 [TCMDC-133702],-59.17%
5,c1ccc(CSC2=NNC(c3ccccn3)S2)cc1 (stereo not drawn) [TCMDC-123769],99.43%
6,O=C(c1cc(-c2ccco2)[nH]n1)N1CCN(S(=O)(=O)c2ccc(Cl)cc2)CC1 [TCMDC-124698],58.01%
7,O=C(Nc1cccc(-c2ccc(CN3CCCC3)cc2)c1)c1cccc(Cl)c1 [TCMDC-132643],24.88%
8,O=C(/C=C/c1ccc(Cl)c(Cl)c1)NCCCCCN1CCC(NC(=O)Nc2cc(Cl)ccc2Cl)CC1 [TCMDC-135726],-46.31%
9,CN(C)Cc1c(O)ccc2[nH]c(-c3ccc(F)cc3F)nc12 [TCMDC-136534],71.11%
10,O=C(/C=C/c1ccc(Cl)c(Cl)c1)NCCCCCN1CCC(NC(=O)Nc2cccc(Cl)c2Cl)CC1 [TCMDC-135725],-48.39%
11,NCc1cccc(-c2cccc(CN(C(=O)Nc3ccccc3)C3CCN(Cc4ccccc4)CC3)c2)c1 [TCMDC-140583],102.4%
12,OC(CNCc1cccc(Oc2ccc(Cl)cc2)c1)c1cccc(C(F)(F)F)c1 (stereo not drawn) [TCMDC-140301],-22.32%
13,CN1CCC(Oc2ccc(CN3CC[C@H](NC(=O)c4cccc(C#N)c4)C3)c3ccccc23)C1 (stereo partly drawn) [TCMDC-135277],88.31%
14,CC(CN1CCN(C)CC1)C(=O)Nc1ccc(-c2ccc(-c3nc4ccc(C(F)(F)F)cc4[nH]3)cc2)cc1 (stereo not drawn) [TCMDC-137153],-5.664%
15,Cn1cnc(CCNC(=O)c2ccc(-c3cccc(-c4nc5cc(C(F)(F)F)ccc5[nH]4)c3)cc2)c1 [TCMDC-132493],1.105%
16,CCCS(=O)(=O)c1nc(S(=O)(=O)c2ccc(Cl)cc2)c(N2CCCCC2)s1 [TCMDC-124768],-49.43%
17,Cc1onc(-c2ccccc2)c1C(=O)Nc1nc(-c2ccccn2)nc2ccsc12 [TCMDC-135272],-61.64%
18,CC[C@H]1CN2CC[C@H]1C[C@H]2[C@H](O)c1ccnc2ccc(C#N)cc12 [TCMDC-138234],18.99%
